From PubChem BioAssay
Active and inactive are the calls of the source.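 Rule for the calls: active = viability at or under a set limit in both replicates, limit being median viability minus 3 SD (cut at about 48% in these data, passing the limit was not always enough); inconclusive = at or under the limit in just one replicate; inactive = at or above the limit in both replicates.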

Assay: growth inhibitors of H69AR lung tumor, primary screen, human, duplicate replicates (AID 580);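 note: 100% = mean luminescence of untreated wells and 0% = no signal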
Settings: H69AR lung tumor cells viability, ATP luminescence, 72 h; at 10 µM; active compounds read low
In the case of `COC(=O)c1cnn2c(C(F)(F)F)cc(-c3ccco3)nc12`, the viability was 64.8% (inactive).
In the case of `CCOC(=O)c1ccc(NC(=O)CCc2nc(-c3cccc(C)c3)no2)cc1`, the viability was 86.2% (inactive).
In the case of `COc1ccccc1C(=O)N1CCN=C1SCc1cccnc1`, the viability was 96.8% (inactive).
For `c1cncc(-c2nnc3sc(-c4ccco4)nn23)c1`, the viability was 91.5% (inactive).
With `CC1CN(c2nc(-c3ccccc3)nc3ccccc23)CC(C)O1` (stereo not given) the viability was 85.4% (inactive).
With `O=C(NC1CCN(Cc2nnnn2CCc2ccccc2)CC1)c1ccccc1F` the viability was 86.5% (inactive).
For `O=S(=O)(c1ccc(OCC(O)CN2CCC(Cc3ccccc3)CC2)cc1)N1CCOCC1` (stereo not given), the viability was 84.8% (inactive).
For `COc1ccc(C2N(C(=O)c3ccccc3)CCN2C(=O)c2ccccc2)cc1`, the viability was 103% (inactive).
With `CCSC1=NCN(CCCC(=O)O)CN1` the viability was 99.9% (inactive).
In the case of `O=C(CCOc1ccccc1)NCc1ccccc1`, the viability was 89.6% (inactive).
For `CCOC(=O)c1ccccc1NC(=O)c1cc2sccc2n1C`, the viability was 81% (inactive).
With `C=CCn1c(SCC(=O)NC23CC4CC(CC(C4)C2)C3)nc(O)cc1=O` the viability was 92.9% (inactive).
With `O=C(OCc1ccc2c(c1)OCO2)c1ccc(S(=O)(=O)N2CCCCC2)cc1` the viability was 81.9% (inactive).
For `COC(=O)N1CC(c2ccccc2)CC1=O` (stereo not given), the viability was 100% (inactive).
For `COc1ccc(C2=Nn3c(nnc3-c3ccccc3)SC2)cc1OC`, the viability was 81.7% (inactive).
For `CCOc1ccc(Cl)cc1S(=O)(=O)N1CCCC1`, the viability was 88.8% (inactive).
In the case of `Cn1c(SCCN2CCCCC2)nnc1-c1ccccc1Br`, the viability was 105% (inactive).
For `O=C(COc1ccccc1)N1CCN(C(=O)c2cccc(F)c2)CC1`, the viability was 101% (inactive).
For `COc1ccc(CN2CC(C(=O)NCCCOC(C)C)CC2=O)cc1` (stereo not given), the viability was 99.1% (inactive).
For `COC(=O)CSc1nc(C)c(C(C)=O)cc1C#N`, the viability was 90.1% (inactive).
In the case of `Cn1c(=O)c2c(nc(Br)n2CCSc2ncccn2)n(C)c1=O`, the viability was 103% (inactive).
In the case of `O=C(NCC(c1cccnc1)N1CCOCC1)c1cccs1` (stereo not given), the viability was 92.5% (inactive).
For `O=C(CSc1nnnn1-c1ccc(Cl)cc1)NC(=O)Nc1ccc2c(c1)OCCO2`, the viability was 75.5% (inactive).
With `Cc1nc2sc(C(c3ccco3)N3CCN(c4ccccc4F)CC3)c(O)n2n1` (stereo not given) the viability was 97.5% (inactive).
With `CC1CCCCC1NC(=O)CN1CCN(Cc2ccccc2Cl)C1=O` (stereo not given) the viability was 80.4% (inactive).
For `COc1ccc(-n2c(=O)[nH]cc(C(=O)Nc3ccc(NC(C)=O)cc3)c2=O)cc1`, the viability was 96.1% (inactive).
With `CCN(CC)CCN1C(=O)C(=O)/C(=C(/O)c2c(C)[nH]c(C(=O)OC)c2C)C1c1ccco1` (stereo not given) the viability was 93.4% (inactive).
With `Cc1nc(N2CCc3ccccc32)[nH]c(=O)c1CCC(C)C` the viability was 79.1% (inactive).
With `C=COC(=O)CSc1snc(SCC(=O)OC)c1C#N` the viability was 98.9% (inactive).
In the case of `COc1ccc2[nH]c(=O)c(CN(C(=O)c3ccncc3)C(C)C)cc2c1`, the viability was 98.5% (inactive).
In the case of `Cc1ccc2cc3cc(C(=O)N4CC(C)CC(C)C4)oc3nc2c1` (stereo not given), the viability was 89.2% (inactive).
In the case of `O=C(C1CCN(c2nnnn2-c2ccccc2)CC1)N1CCN(c2ccccc2)CC1`, the viability was 79% (inactive).
With `CCCCSCCCNC(=O)CS(=O)Cc1nc(-c2cccc(C)c2)oc1C` (stereo not given) the viability was 87.5% (inactive).
In the case of `Cc1cc(C)n(-c2nnc(C)n2/N=C/c2ccccc2F)n1`, the viability was 98.3% (inactive).
For `O=C(O)c1cc(-c2ccccc2Cl)n[nH]1`, the viability was 81% (inactive).
With `O=C1c2ccccc2C(=O)N1CC(O)Cn1nnc2ccccc21` (stereo not given) the viability was 95.9% (inactive).
In the case of `COCCN(C(=O)CCC(=O)Nc1ccccn1)C(C(=O)NC1CCCC1)c1ccc(OC)cc1` (stereo not given), the viability was 111% (inactive).
With `CCOC(=O)c1ccccc1NC(=O)COC(=O)C1=COCCO1` the viability was 88.7% (inactive).
In the case of `Cc1ccc(-c2cc(C(=O)O)n[nH]2)o1`, the viability was 99.3% (inactive).
With `Cn1c(=O)c2c(nc(SCCCO)n2Cc2ccccc2Cl)n(C)c1=O` the viability was 79.3% (inactive).
